In PubChem BioAssay (Tox21):
Results filed as inconclusive are left out. The source made the active and inactive calls. Unless noted, calls come from the whole dose curve; as a rule, active = well fitted curve in the direction sought with a large enough effect in the repeat runs; inconclusive = weak or mixed curves; inactive = no such curve, though single readings can be large; an effect the other way counts as inactive or inconclusive. Where a SMILES comes first, the peptide text is derived from it. [ ]: non-standard residue; d: D form. pGlu = O=C1CC[C@@H](C(=O)O)N1

Assays:
[1] = qHTS assay to identify small molecule antagonists of the retinoid acid receptor (RAR) signaling pathway - cell viability counter screen (AID 1159551); note: nearly all actives have a fitted effect of over 35% in size
Method in brief: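 Seed C3RL4 cells; next day add compound, then retinol to 1 uM final; incubate 6 h at 37 C; add CellTiter-Glo; read luminescence after 30 min at RT.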

[2] = qHTS assay to identify small molecule antagonists of the retinoic acid receptor (RAR) signaling pathway (AID 1159552; note: nearly all actives have a fitted effect of over 50% in size)
Method in brief: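 Retinol signaling pathway inhibitors screened in C3RL4 RARE-luciferase reporter cells seeded overnight at 37 C, then compounds added with 1 uM (final) retinol as pathway substrate. After 6 hr at 37 C, luciferase luminescence read after 30 min at room temperature.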

[3] = qHTS assay to identify small molecule agonists of the retinoic acid receptor (RAR) signaling pathway (AID 1159553); note: potency is the fitted concentration of half-maximal effect
Method in brief: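 Activation of retinol signaling was monitored via a RARE luciferase reporter in C3RL4 cells. After 6 hr compound treatment at 37 C, detection reagent was added for 30 min at room temperature before luminescence reading.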

[4] = qHTS assay to identify small molecule antagonists of the estrogen related receptor (ERR) signaling pathway from Tox21 library - cell viability counter screen (AID 1224834); note: nearly all actives have a fitted effect of over 30% in size
Method in brief: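 CellTiter-Fluor fluorescence measured; ERR cells; 17.5 h compound incubation at 37 C; 30 min reagent step.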

[5] = biological target: Luciferin 4-monooxygenase (Photinus pyralis) (UniProt P08659); test: qHTS assay to identify small molecule inhibitors of firefly luciferase (AID 1224835); note: nearly all actives have a fitted effect of over 25% in size; note: potency is the fitted concentration of half-maximal effect; for activity change, negative = inhibition: series mostly up to about 120 µM
Method in brief: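 Inhibition of purified Photinus luciferase is measured by luminescence. Substrate levels (D-luciferin, ATP) sit at their KM values. Each compound is tested in a concentration series.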

[6] = qHTS assay to identify small molecule antagonists of the estrogen related receptor signaling pathway with the pleiotropic PPARgamma coactivator (PGC) from Tox21 10K library - cell viability counter screen (AID 1224840; active = well fitted cell-killing curve with a large enough effect in the repeat runs, not every such curve was filed as active; note: nearly all actives have a fitted effect of over 40% in size)
Method in brief: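 Here the PGC/ERR cells serve as a cytotoxicity control: they are exposed to compounds for 17.5 hours at 37 C, and live-cell signal is quantified using CellTiter-Fluor fluorescence.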

[7] = biological target: Thyrotropin receptor (Homo sapiens) (UniProt P16473); test: qHTS assay to identify small molecule agonists of the thyroid stimulating hormone receptor (TSHR) signaling pathway (AID 1224843; calls by dose curve; note: nearly all actives have a fitted effect of over 45% in size)
Method in brief: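 Screening of the Tox21 10K collection used HEK293 cells engineered with TSHR at 800 cells per well. After a 30-min room-temperature compound exposure, HTRF cAMP reagents were added and fluorescence recorded 1 h later.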

[8] = qHTS assay to identify small molecule agonists of the hypoxia (HIF-1) signaling pathway - cell viability counter screen (AID 1224844; calls by dose curve; note: nearly all actives have a fitted effect of over 50% in size)
Method in brief: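 Multiplexed with the HRE beta-lactamase assay, this viability read used CellTiter-Glo luminescence (30 min, RT) on HRE-bla ME-180 cells treated 17 hrs with compounds in 0.5% dialyzed FBS medium.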

[9] = qHTS assay to identify small molecule agonists of H2AX (AID 1224845; active = well fitted activation curve with a large enough effect in the signal ratio in the repeat runs, not every such curve was filed as active; the % refers to the signal ratio)
Method in brief: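 Phospho-H2AX Ser139 measured by HTRF (ex 320 nm; em 665 and 620 nm) after 24 hr antibody incubation. Compounds, 15 concentrations, 0.76% DMSO, were applied to CHO-K1 cells for 3hr at 37C before lysis.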

[10] = qHTS assay to identify small molecule agonists of the constitutive androstane receptor (CAR) signaling pathway - cell viability counter screen (AID 1224836); note: series mostly up to about 92 µM; nearly all actives have a fitted effect of over 45% in size
Method in brief: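 HepG2 cells stably carrying hCAR and a CYP2B6-2.2kb reporter; 15-concentration compounds plus PK11195 (final 0.75 uM), 23 hr at 37 C/5% CO2. Viability read by CellTiter-Fluor fluorescence.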

[11] = qHTS assay to identify small molecule antagonists of the constitutive androstane receptor (CAR) signaling pathway - cell viability counter screen (AID 1224837); note: series mostly up to about 92 µM; nearly all actives have a fitted effect of over 45% in size
Method in brief: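 Using CellTiter-Fluor, viability is scored in HepG2 cells stably carrying hCAR and a 2.2kb CYP2B6 reporter after 23 hr compound exposure across 15 concentrations, with CITCO present at 50 nM.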

[12] = biological target: Nuclear receptor subfamily 1 group I member 3 (Homo sapiens) (UniProt Q14994); test: qHTS assay to identify small molecule antagonists of the constitutive androstane receptor (CAR) signaling pathway (AID 1224838);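 note: HepG2 cells stably expressing hCAR with CYP2B6 luciferase reporter stimulated by CITCO; nearly all actives have a fitted effect of over 40% in size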
Method in brief: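 Reporter luminescence was quantified after 24 h exposure of hCAR/CYP2B6-2.2kb double-stable HepG2 cells to compounds at 15 concentrations in the presence of 50 nM CITCO final.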

[13] = biological target: Nuclear receptor subfamily 1 group I member 3 (Homo sapiens) (UniProt Q14994); test: qHTS assay to identify small molecule agonists of the constitutive androstane receptor (CAR) signaling pathway (AID 1224839); note: nearly all actives have a fitted effect of over 15% in size; note: potency is the fitted concentration of half-maximal effect;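 for activation: HepG2 cells stably carrying human CAR and a CYP2B6 luciferase reporter; series mostly up to about 92 µM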
Method in brief: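 HepG2 cells stably co-transfected with hCAR and a CYP2B6-2.2kb luciferase reporter; compounds at 15 concentrations with 0.75 uM PK11195 present. After 24 hr at 37 C, luciferase read by ONE-Glo luminescence.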

[14] = qHTS assay to identify small molecule antagonists of the estrogen related receptor signaling pathway with the pleiotropic PPARgamma coactivator (PGC) from Tox21 10K library (AID 1224841; call rule not given here; note: series mostly up to about 92 µM; actives are mostly falling curves and most rising ones were filed inactive; nearly all actives have a fitted effect of over 50% in size)
Method in brief: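 Each well held 2,000 PGC/ERR cells, pre-incubated six hours (37 C, 5% CO2). Test substances in DMSO were added by pin tool and left for 18 h at 37 C before luciferase detection by One-Glo.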

[15] = qHTS assay to identify small molecule agonists of the estrogen related receptor signaling pathway with the pleiotropic PPARgamma coactivator (PGC) from Tox21 10K library (AID 1224842); note: nearly all actives have a fitted effect of over 15% in size
Method in brief: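 Luminescence from One-Glo (30 min, room temperature) measured after PGC/ERR cells had 18 h at 37 C with pinned compound (23 nL in DMSO). Cells had been seeded at 2,000 per well and pre-incubated 6 h.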

[16] = qHTS assay to identify small molecule antagonists of the estrogen related receptor (ERR) signaling pathway - cell viability counter screen (AID 1224818);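 note: series mostly up to about 46 µM; viability measured after 17.5 h of compound exposure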
Method in brief: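 In the same ERR cell assay, compound-treated wells (17.5 h, 37 C) were multiplexed with a fluorogenic viability reagent, CellTiter-Fluor, read after 30 min to flag cytotoxic substances.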
% is set by controls: 0 for no effect and ±100 for the full control effect.

Chain of Thyrotropin receptor (Homo sapiens) (P16473 whole entry, looked up): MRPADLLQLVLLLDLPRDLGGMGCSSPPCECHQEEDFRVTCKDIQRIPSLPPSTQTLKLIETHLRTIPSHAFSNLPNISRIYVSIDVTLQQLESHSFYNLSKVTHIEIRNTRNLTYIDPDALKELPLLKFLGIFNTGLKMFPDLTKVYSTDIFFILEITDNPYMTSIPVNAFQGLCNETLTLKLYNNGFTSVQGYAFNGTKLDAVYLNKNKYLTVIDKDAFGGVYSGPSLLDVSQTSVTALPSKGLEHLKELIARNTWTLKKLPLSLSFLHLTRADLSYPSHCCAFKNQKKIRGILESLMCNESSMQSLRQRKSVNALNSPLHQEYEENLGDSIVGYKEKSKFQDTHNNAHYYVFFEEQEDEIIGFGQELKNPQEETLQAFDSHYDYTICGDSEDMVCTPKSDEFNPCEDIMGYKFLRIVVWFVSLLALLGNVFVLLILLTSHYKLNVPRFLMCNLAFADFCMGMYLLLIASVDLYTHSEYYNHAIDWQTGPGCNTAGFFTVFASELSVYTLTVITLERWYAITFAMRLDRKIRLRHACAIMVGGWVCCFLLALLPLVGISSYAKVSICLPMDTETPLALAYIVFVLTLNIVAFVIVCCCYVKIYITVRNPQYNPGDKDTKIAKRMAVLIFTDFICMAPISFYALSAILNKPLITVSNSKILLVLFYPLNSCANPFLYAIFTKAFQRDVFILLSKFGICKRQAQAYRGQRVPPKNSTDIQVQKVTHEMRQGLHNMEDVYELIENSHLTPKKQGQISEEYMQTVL
Chain of Luciferin 4-monooxygenase (Photinus pyralis) (P08659 whole entry, looked up): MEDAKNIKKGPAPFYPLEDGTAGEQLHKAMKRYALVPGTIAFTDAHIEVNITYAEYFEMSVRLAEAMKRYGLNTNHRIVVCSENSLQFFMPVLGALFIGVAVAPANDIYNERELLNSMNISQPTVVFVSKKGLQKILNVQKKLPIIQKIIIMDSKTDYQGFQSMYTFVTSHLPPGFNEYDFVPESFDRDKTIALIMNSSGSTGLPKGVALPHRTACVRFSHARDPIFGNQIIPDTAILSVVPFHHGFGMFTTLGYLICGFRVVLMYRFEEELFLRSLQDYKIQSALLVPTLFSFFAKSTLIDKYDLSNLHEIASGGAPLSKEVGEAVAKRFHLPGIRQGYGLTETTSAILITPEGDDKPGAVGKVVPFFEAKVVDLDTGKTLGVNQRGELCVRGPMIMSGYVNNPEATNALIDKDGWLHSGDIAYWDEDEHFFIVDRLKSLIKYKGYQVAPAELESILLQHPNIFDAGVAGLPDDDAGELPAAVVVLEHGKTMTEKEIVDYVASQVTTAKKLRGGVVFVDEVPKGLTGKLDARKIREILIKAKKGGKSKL
Chain of Nuclear receptor subfamily 1 group I member 3 (Homo sapiens) (Q14994 whole entry, looked up): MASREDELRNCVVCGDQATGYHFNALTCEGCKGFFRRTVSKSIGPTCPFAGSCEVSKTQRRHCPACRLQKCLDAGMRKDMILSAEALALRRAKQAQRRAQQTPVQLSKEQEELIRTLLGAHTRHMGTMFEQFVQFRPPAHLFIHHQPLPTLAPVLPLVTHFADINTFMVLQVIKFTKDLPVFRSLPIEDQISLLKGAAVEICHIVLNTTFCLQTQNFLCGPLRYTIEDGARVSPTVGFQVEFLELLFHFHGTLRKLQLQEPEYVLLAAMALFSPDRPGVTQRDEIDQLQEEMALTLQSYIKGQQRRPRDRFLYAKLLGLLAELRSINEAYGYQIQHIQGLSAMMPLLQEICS

NC(N)=NCCN1CCCCCCC1
inactive: activity change, negative = cytotoxicity [1] -0.855% [at 0.349 µM] | activity, negative = inhibition [2] 16.3% [at 0.349 µM] | activation [3] 0.885% [at 0.756 µM] | viability change, negative = cytotoxic [4] 1.48% [at 0.349 µM] | activity change, negative = inhibition [5] -0.118% [at 0.435 µM] | viability change, negative = cytotoxic [6] -1.22% [at 0.349 µM] | activation [7] -0.603% [at 0.349 µM] | activity change, negative = cytotoxicity [8] -1.67% [at 0.29 µM] | activation (H2AX phosphorylation) [9] 0.429% [at 0.582 µM]

CCOC(=O)C1=NOC(c2ccccc2)(c2ccccc2)C1
active: Potency [5] 71 µM
inactive: outcome [1] | Potency [2] | Potency [3] | Potency [4] | outcome [10] | outcome [11] | outcome [6] | Potency [8] | Potency [9]

CCNC(=O)[C@@H]1CCCN1C(=O)[C@H](CCCN=C(N)N)NC(=O)[C@H](CC(C)C)NC(=O)CNC(=O)[C@H](Cc1ccc(O)cc1)NC(=O)[C@H](CO)NC(=O)[C@H](Cc1c[nH]c2ccccc12)NC(=O)[C@H](Cc1cnc[nH]1)NC(=O)[C@@H]1CCC(=O)N1 ([pGlu]HWSYGLRP-NHEt)
inactive: outcome [1] | Potency [2] | Potency [4] | Potency [5] | outcome [10] | outcome [11] | Potency [12] | Potency [13] | outcome [6] | Potency [14] | Potency [15] | Potency [7] | Potency [8] | Potency [9]

O=C1c2ccccc2C(=O)c2cc(O)ccc21
active: Potency [3] 17.2 µM | Potency [5] 28.3 µM | Potency [13] 54.5 µM
inactive: outcome [1] | Potency [2] | outcome [10] | outcome [11] | Potency [12] | outcome [6] | Potency [7] | Potency [8]

CCCCCCC1CCC(=O)O1 (stereo not given)
inactive: outcome [1] | Potency [2] | Potency [4] | Potency [5] | outcome [10] | outcome [11] | Potency [12] | Potency [13] | outcome [6] | Potency [14] | Potency [15] | Potency [7] | Potency [8] | Potency [9]

CC12CCC(C(=O)C1=O)C2(C)C (stereo not given)
inactive: outcome [1] | Potency [2] | Potency [3] | Potency [4] | outcome [10] | outcome [11] | outcome [6] | Potency [8] | Potency [9]

O=C1NC(=O)C2CC=CCC12 (stereo not given)
inactive: outcome [1] | Potency [2] | Potency [3] | Potency [4] | outcome [10] | outcome [11] | Potency [12] | Potency [13] | outcome [6] | Potency [7] | Potency [8] | Potency [9]

C[C@H]1[C@H](NC(=O)/C(=N/OC(C)(C)C(=O)O)c2csc(N)n2)C(=O)N1S(=O)(=O)O (stereo in doubt)
inactive: outcome [1] | Potency [2] | Potency [3] | Potency [4] | outcome [10] | outcome [11] | Potency [12] | Potency [13] | outcome [6] | Potency [7] | Potency [8] | Potency [9]

CN1CCN(c2cc3c(nn2)Oc2ccccc2N3C)CC1
active: Potency [3] 5.8 µM | Potency [13] 5.8 µM
inactive: activity change, negative = cytotoxicity [1] 0.0499% [at 19 µM] | activity, negative = inhibition [2] 162% [at 19 µM] | viability change, negative = cytotoxic [4] 4.08% [at 19 µM] | viability change, negative = cytotoxic [10] -2.12% [at 19 µM] | activity change, negative = cytotoxicity [11] -0.71% [at 19 µM] | activity, negative = inhibition [12] 125% [at 19 µM] | activation [7] -2.7% [at 19 µM] | activity change, negative = cytotoxicity [8] 1.97% [at 15.8 µM]

CCCC(C)C(=O)OCC (stereo not given)
inactive: outcome [1] | Potency [2] | Potency [4] | Potency [5] | outcome [10] | outcome [11] | Potency [12] | Potency [13] | outcome [6] | Potency [15] | Potency [7] | Potency [8] | Potency [9]

Cc1c(N)c(=O)n(-c2ccccc2)n1C
inactive: outcome [1] | Potency [2] | Potency [3] | Potency [4] | outcome [10] | outcome [11] | Potency [7] | Potency [8] | Potency [9]

CC1CCC(CO)CC1 (stereo not given)
inactive: outcome [1] | Potency [2] | Potency [4] | Potency [5] | outcome [10] | outcome [11] | Potency [12] | Potency [13] | outcome [6] | Potency [7] | Potency [8] | Potency [9]

CCNS(=O)(=O)c1ccc(C)cc1
inactive: outcome [1] | Potency [2] | Potency [3] | Potency [4] | Potency [5] | outcome [10] | outcome [11] | outcome [6] | Potency [8] | Potency [9]

CCC1C(=O)OCC1Cc1cncn1C (stereo not given)
inactive: outcome [1] | Potency [2] | Potency [3] | Potency [5] | outcome [10] | outcome [11] | Potency [7] | Potency [8] | Potency [9]

CCCCOC(=O)CCC(C)=O
inactive: outcome [1] | Potency [2] | Potency [4] | Potency [5] | outcome [10] | outcome [11] | Potency [12] | Potency [13] | Potency [7] | Potency [8] | Potency [9]

CC(C)c1ccc2ncccc2c1
active: Potency [5] 31.7 µM
inactive: outcome [1] | Potency [2] | Potency [4] | outcome [10] | outcome [11] | Potency [12] | Potency [13] | outcome [6] | Potency [14] | Potency [15] | Potency [8] | Potency [9]

O=S(=O)(O)c1cccc(S(=O)(=O)O)c1
inactive: outcome [1] | Potency [2] | Potency [4] | Potency [5] | outcome [10] | outcome [11] | Potency [12] | Potency [13] | outcome [6] | Potency [14] | Potency [15] | Potency [7] | Potency [8] | Potency [9]

CC(C)(C)C(=O)Oc1ccc(S(=O)(=O)Nc2ccccc2C(=O)NCC(=O)O)cc1
inactive: outcome [1] | Potency [3] | outcome [16] | Potency [4] | outcome [10] | outcome [11] | Potency [12] | Potency [13] | outcome [6] | Potency [8] | Potency [9]

COc1cc(-c2ccc(=O)[nH]n2)ccc1OC(F)F
inactive: outcome [1] | Potency [3] | Potency [4] | Potency [5] | outcome [10] | outcome [11] | Potency [12] | Potency [13] | outcome [6] | Potency [8] | Potency [9]

C[N+](C)(C)CCCCCCCCCC[N+](C)(C)C
inactive: outcome [1] | Potency [3] | outcome [16] | Potency [4] | Potency [5] | outcome [10] | outcome [11] | Potency [12] | Potency [13] | outcome [6] | Potency [7] | Potency [8] | Potency [9]

Nc1c2c(nc3c1CCC3)CCCC2
inactive: outcome [1] | Potency [3] | Potency [4] | Potency [5] | outcome [10] | outcome [11] | Potency [12] | Potency [13] | outcome [6] | Potency [14] | Potency [15] | Potency [8] | Potency [9]
